The source made the active and inactive calls.
Key:
[1] = test system: PRMT1 (protein arginine N-methyltransferase 1); assay: small molecules binding arginine methyltransferase PRMT1 – biochemical, small-molecule microarray, 635 nm fluorescence, primary screen (AID 1088); conditions: higher = more signal;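 further: binding of Prmt1 protein to compounds spotted on small-molecule microarray slides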
[2] = growth effects on S. cerevisiae YJM789 – YJM789 clinical isolate, OD600, 24 h, basal, primary screen (AID 1089); conditions: higher = more signal, called active from +8 up or from −8 down;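 further: growth of clinical yeast isolate S. cerevisiae YJM 789 seeded 1000 cells per well; test concentration not given here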
[3] = S. pombe growth modifiers, basal conditions – strain 972, OD600, 24 h, no modulator, primary screen (AID 1090);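 further: basal condition with compound alone and no growth modifier present; test concentration not given here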; conditions: S. pombe 972 growth, higher = more signal, called active from +8 up or from −8 down
[4] = budding yeast growth modifiers under rapamycin – strain BY4716, OD600, 96 h, primary screen (AID 1091); further: test concentration not given here; conditions: S. cerevisiae BY4716 + rapamycin, higher = more signal, called active from +8 up or from −8 down
[5] = target: Torsin-1A-interacting protein 2 (Homo sapiens) (UniProt Q8NFQ8); assay: small molecules binding lysate-expressed LULL1 – cell lysate, human LULL1 lysate, 635/667 nm fluorescence, primary screen (AID 1092); conditions: small-molecule microarray, hLULL1 lysate binding, 635 nm fluorescence; higher = more signal;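 further: probe is lysate of COS7 cells overexpressing human LULL1; score merges per-feature 667 nm fluorescence with signal-to-noise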
[6] = optical density change of DRC41 E. coli – strain DRC41, OD650, 24 h, E. coli filamentation project, primary screen (AID 1093);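 further: MC1000 strain lacking acrAB efflux and sulA so SOS filamentation is blocked; test concentration not given here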; conditions: E. coli DRC41 growth, higher = more signal, called active from +8 up or from −8 down
[7] = probe aLefty2 binding to arrayed compounds – biochemical, biotinylated probe, 635/667 nm fluorescence, primary screen (AID 1094); conditions: small-molecule microarray, higher = more signal;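 further: score merges spot fluorescence near 667 nm with spot signal-to-noise ratio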
[8] = test system: Noggin (protein binding on small-molecule microarray); assay: small molecules binding Noggin protein – biochemical, 635/667 nm fluorescence, primary screen (AID 1095); conditions: 635 nm fluorescence, higher = more signal;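 further: score merges 667 nm feature fluorescence with signal to noise over triplicate slides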
[9] = target: Neurogenic locus notch homolog protein 3 (Homo sapiens) (UniProt Q9UM47); assay: small molecules binding NOTCH3 protein – biochemical, 635/667 nm fluorescence, primary screen (AID 1096); conditions: small-molecule microarray, 635 nm fluorescence, higher = more signal
[10] = probe aEGFR binding to arrayed compounds – biochemical, biotinylated probe, 635/667 nm fluorescence, primary screen (AID 1097); conditions: small-molecule microarray, higher = more signal;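 further: probe is a biotinylated anti-EGFR antibody binding compounds printed on slides; score combines fluorescence near 667 nm and signal to noise of each spot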

Chain of Torsin-1A-interacting protein 2 (Homo sapiens) (Q8NFQ8 whole entry, looked up): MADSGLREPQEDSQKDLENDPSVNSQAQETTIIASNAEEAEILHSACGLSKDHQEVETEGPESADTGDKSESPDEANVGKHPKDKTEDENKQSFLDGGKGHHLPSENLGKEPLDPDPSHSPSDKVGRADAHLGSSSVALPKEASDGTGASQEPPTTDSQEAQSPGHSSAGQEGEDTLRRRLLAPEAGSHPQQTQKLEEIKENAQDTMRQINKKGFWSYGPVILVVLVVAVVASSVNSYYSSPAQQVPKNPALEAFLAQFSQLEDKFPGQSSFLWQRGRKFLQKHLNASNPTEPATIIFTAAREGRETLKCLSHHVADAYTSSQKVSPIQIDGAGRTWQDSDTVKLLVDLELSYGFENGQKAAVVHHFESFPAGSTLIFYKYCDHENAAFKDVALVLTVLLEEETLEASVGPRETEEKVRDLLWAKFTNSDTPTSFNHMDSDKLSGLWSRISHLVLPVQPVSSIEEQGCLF
Chain of Neurogenic locus notch homolog protein 3 (Homo sapiens) (Q9UM47 whole entry, looked up): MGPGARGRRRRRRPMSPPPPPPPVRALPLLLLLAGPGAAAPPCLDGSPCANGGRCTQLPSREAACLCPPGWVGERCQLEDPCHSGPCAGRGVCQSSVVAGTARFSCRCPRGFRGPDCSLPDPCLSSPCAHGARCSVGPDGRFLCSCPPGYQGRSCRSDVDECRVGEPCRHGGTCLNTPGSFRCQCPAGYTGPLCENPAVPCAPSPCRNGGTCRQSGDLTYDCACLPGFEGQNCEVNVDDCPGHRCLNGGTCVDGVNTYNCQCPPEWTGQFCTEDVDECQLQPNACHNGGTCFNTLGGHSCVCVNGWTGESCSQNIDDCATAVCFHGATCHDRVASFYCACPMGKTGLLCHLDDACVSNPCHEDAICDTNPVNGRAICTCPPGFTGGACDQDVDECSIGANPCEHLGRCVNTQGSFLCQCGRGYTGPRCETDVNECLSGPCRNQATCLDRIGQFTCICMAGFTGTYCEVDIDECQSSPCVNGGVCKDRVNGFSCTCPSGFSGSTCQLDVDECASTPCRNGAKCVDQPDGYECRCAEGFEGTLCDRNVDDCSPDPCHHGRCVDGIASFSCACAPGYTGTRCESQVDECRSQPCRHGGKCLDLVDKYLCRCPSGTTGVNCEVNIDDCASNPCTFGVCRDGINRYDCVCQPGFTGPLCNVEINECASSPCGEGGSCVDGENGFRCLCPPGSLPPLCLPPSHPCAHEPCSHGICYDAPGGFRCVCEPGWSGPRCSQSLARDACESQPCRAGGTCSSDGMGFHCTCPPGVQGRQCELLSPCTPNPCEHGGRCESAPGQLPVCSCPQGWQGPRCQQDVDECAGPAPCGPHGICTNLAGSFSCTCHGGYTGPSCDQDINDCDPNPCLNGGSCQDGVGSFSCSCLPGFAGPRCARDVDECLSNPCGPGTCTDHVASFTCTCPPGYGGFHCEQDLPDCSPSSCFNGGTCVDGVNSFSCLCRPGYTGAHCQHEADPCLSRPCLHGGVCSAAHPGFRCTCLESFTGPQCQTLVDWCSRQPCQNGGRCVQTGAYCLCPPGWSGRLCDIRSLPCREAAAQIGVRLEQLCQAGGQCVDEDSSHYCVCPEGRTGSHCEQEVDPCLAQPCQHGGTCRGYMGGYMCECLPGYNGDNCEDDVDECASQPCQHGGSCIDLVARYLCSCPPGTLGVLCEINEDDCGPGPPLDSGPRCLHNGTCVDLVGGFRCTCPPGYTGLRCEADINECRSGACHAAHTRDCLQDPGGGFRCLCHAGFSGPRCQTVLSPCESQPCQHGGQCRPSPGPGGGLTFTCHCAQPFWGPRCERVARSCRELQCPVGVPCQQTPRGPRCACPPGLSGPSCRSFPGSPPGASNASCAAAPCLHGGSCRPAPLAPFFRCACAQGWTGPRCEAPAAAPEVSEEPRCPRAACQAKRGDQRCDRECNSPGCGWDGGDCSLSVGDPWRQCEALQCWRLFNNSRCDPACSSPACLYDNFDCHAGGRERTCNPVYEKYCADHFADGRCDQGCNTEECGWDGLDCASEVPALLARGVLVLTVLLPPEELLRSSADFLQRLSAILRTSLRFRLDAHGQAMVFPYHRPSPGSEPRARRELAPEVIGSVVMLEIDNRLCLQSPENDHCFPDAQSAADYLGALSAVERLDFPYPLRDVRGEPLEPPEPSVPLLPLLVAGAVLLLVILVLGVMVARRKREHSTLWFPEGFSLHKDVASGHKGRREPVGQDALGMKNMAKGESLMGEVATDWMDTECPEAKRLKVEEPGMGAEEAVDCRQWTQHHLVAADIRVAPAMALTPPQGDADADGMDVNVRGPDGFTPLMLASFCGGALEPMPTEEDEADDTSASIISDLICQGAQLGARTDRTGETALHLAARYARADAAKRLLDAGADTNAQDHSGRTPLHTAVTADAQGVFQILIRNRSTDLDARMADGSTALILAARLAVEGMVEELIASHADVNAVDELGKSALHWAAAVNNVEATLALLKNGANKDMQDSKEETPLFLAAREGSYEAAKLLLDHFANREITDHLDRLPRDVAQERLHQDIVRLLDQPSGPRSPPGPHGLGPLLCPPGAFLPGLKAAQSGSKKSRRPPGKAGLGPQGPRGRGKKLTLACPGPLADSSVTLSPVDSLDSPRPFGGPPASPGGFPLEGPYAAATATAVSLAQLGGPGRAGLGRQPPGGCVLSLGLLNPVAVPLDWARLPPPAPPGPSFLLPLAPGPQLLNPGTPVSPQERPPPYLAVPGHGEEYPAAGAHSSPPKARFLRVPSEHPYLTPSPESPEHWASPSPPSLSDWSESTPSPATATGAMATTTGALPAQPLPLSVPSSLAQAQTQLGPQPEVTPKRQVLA

Row | Structure (SMILES) | composite z-score [1] | z-score [2] | z-score [3] | z-score [4] | composite z-score [5] | z-score [6] | composite z-score [7] | composite z-score [8] | composite z-score [9] | composite z-score [10]
1 | Cc1ccc(S[C@]2(C(=O)NC(C)C)CC(=O)N(Cc3cc(C(F)(F)F)cc(C(F)(F)F)c3)[C@@H]2c2ccc(CO)cc2)cc1 | -0.44 | -0.637 (inactive) | -1.03 (inactive) | -0.864 (inactive) | 0.47 | -0.0937 (inactive) | -0.117 | -1.27 | -1.27 | -0.302
2 | COc1ccc([Si](C)(C)[C@H]2[C@H](CC(=O)N3Cc4ccccc4C[C@H]3CO)O[C@@]3(C(=O)N(Cc4ccc(N5CCOC5=O)cc4)c4ccccc43)[C@@H]2C)cc1 | 1.57 | -1.31 (inactive) | -0.053 (inactive) | 2.17 (inactive) | 1.25 | -0.167 (inactive) | -0.123 | 1.46 | 1.11 | -0.022
3 | O=C1C[C@]2(c3ccc([N+](=O)[O-])cc3)C(=O)N(C3CC3)c3cc(CO)ccc3[C@H]2N1CC12CC3CC(CC(C3)C1)C2 | 0.739 | -0.263 (inactive) | 0.436 (inactive) | -0.574 (inactive) | 1.87 | -1.29 (inactive) | -0.171 | -1.02 | -0.466 | -0.228
4 | COCCCNC(=O)[C@@H]1c2ccccc2C(=O)N(C(C)C)[C@H]1c1ccc(CO)cc1 | -0.325 | 0.602 (inactive) | 0.439 (inactive) | 0.395 (inactive) | -0.719 | -0.214 (inactive) | 0.0321 | 0.523 | -0.406 | -0.02
5 | NCCCCCNC(=O)[C@H]1C[C@H]2C(=O)N3CCC[C@H]3C(=O)N2[C@H]1c1cccc(OCCO)c1 | 1.56 | 0.372 (inactive) | -1.53 (inactive) | 0.674 (inactive) | 3.15 | 0.0425 (inactive) | 0.767 | -0.321 | 0.0389 | 0.102
6 | COc1ccc(C#Cc2ccc3c(c2)[C@]2(C(=O)N3)[C@H](C(=O)O)[C@H]3C(=O)O[C@H](c4ccccc4)[C@H](c4ccccc4)N3[C@@H]2c2ccc(O)cc2)cc1 | 0.789 | 1.26 (inactive) | -0.813 (inactive) | 0.0118 (inactive) | 1.98 | 0.781 (inactive) | -0.0042 | -0.654 | -0.468 | -0.0758
7 | O=C(O)[C@@H]1[C@@H]2C(=O)N(c3ccccc3)C(=O)[C@@H]2C[C@@H]1Sc1ccccc1 | -1.41 | 0.752 (inactive) | 1.68 (inactive) | 1.53 (inactive) | 0.758 | -0.686 (inactive) | 0.251 | -1.71 | -1.56 | 0.196
8 | [N-]=[N+]=Nc1ccccc1C[C@@]1(C(=O)NCCN2CCOCC2)N=C(c2ccc(OCCCO)cc2)O[C@@H]1c1ccccc1N=[N+]=[N-] | 1.55 | -2.36 (inactive) | -14.1 (active) | -0.321 (inactive) | 3.19 | -0.485 (inactive) | 0.0672 | 0.325 | 0.811 | 0.0045
9 | CC(c1ccccc1)C(O)C1C=CC2C(=O)N(C)C(=O)C2N1Nc1ccccc1 (stereo not given) | 1.33 | 0.188 (inactive) | 0.669 (inactive) | 0.419 (inactive) | 2.99 | -0.689 (inactive) | 0.445 | -0.194 | 1.14 | 0.0849
10 | COc1cc(C(O)C2C=CC3C(=O)N(C)C(=O)C3N2Nc2ccccc2)cc(OC)c1OC (stereo not given) | 1.33 | 0.0446 (inactive) | -0.549 (inactive) | -0.299 (inactive) | 3.62 | 0.238 (inactive) | 0.581 | -0.339 | 1.11 | 0.197
11 | CN(C)C(=O)[C@]1(CCC(=O)OC(C)(C)C)N=C(c2ccc(OCCCO)cc2)O[C@@H]1c1ccccc1CN=[N+]=[N-] | 1.18 | -0.299 (inactive) | -1.65 (inactive) | -0.619 (inactive) | 3.81 | 0.682 (inactive) | 0.0987 | 0.717 | -0.162 | -0.149
12 | CCCN1C(=O)[C@]2(Cc3ccccc31)N=C(c1ccc(OCCCO)cc1)O[C@@H]2c1ccccc1 | 1.55 | -1.49 (inactive) | -2.93 (inactive) | 1.44 (inactive) | 2.74 | -0.0411 (inactive) | -0.0391 | 1.66 | 1.03 | -0.139
13 | CC(C)NC(=O)[C@@]1(C)c2ccccc2C(=O)N(Cc2ccc(OC(F)(F)F)cc2)[C@H]1c1ccc(CO)cc1 | 0.911 | 0.738 (inactive) | -0.784 (inactive) | -1.38 (inactive) | 2.32 | -1.55 (inactive) | -0.221 | -0.748 | -0.284 | -0.349
14 | COc1ccc([C@H]2OC[C@@H]3C[C@H](Cc4ccccc4)C(=O)N32)cc1 | -0.476 | 1.35 (inactive) | -2 (inactive) | 0.861 (inactive) | 0.449 | -0.238 (inactive) | -0.155 | 0.614 | 0.363 | -0.0978
15 | CCCCCCCCCCC(O)C1C=CC2C(=O)N(c3ccccc3)C(=O)C2N1Nc1ccc(C#N)cc1 (stereo not given) | 1.37 | 0.614 (inactive) | 0.53 (inactive) | 2.57 (inactive) | 3.36 | -0.983 (inactive) | 0.12 | 0.0931 | 1.09 | 0.0288
16 | O[C@@H](Cc1ccccc1)[C@@H](/C=C/C1CC1)N(CC#Cc1ccccc1)Cc1ccccc1Br | -0.0917 | 0.298 (inactive) | 0.398 (inactive) | 1.43 (inactive) | 0.461 | 0.247 (inactive) | 0.0166 | -1.33 | -0.817 | -0.339
17 | O=C1OCCC/C=C\[C@H]2OC34C=CCN(c5ccc6ccccc6c5)C(=O)[C@H]3N(CCO)C(=O)[C@@H]4C12 (stereo not given in full) | -0.352 | 0.0709 (inactive) | -0.224 (inactive) | 0.341 (inactive) | 0.25 | 0.491 (inactive) | -0.14 | -1.79 | -0.858 | -0.335
18 | CCCN1C(=O)[C@@]2(Cc3ccccc31)N=C(c1ccc(OCCCO)cc1)O[C@H]2c1ccccc1 | 1.46 | -0.306 (inactive) | -7.39 (inactive) | 0.99 (inactive) | 2.58 | -0.0139 (inactive) | 0.235 | 0.643 | 0.355 | 0.0192
19 | C=CCC(OC(C)=O)[C@@H]1[C@@H](N(Cc2cccc3ccccc23)C(=O)Cc2ccc(OC)cc2)c2cc(OCCCO)ccc2N1C(=O)c1ccc(-c2ccccc2)cc1 (stereo not given in full) | 0.328 | 0.0338 (inactive) | 0.402 (inactive) | -0.962 (inactive) | 1.1 | -0.373 (inactive) | -0.206 | -0.424 | 0.0523 | -0.19
20 | COC(=O)[C@@]1(Cc2ccc(OC)cc2)[C@H]2c3cc(C(=O)N4CCCC4)n(CCc4c[nH]c5ccc(O)cc45)c3C[C@H]2CN1C(=O)c1ccccc1 | 0.66 | 0.277 (inactive) | 1.16 (inactive) | 0.687 (inactive) | 3.16 | 0.573 (inactive) | 0.379 | -0.0208 | 1.12 | 0.262
21 | COC(=O)[C@@H]1N=C(c2ccc(OCCCO)cc2)O[C@@H]1C | 1.28 | 0.464 (inactive) | -0.0679 (inactive) | -0.184 (inactive) | -0.0276 | 0.98 (inactive) | 0.0539 | 0.0641 | 0.0599 | -0.0465
22 | [N-]=[N+]=Nc1ccccc1[C@@H]1OC(c2ccc(OCCCO)cc2)=N[C@]1(Cc1ccccc1)C(=O)O | 1.56 | 0.85 (inactive) | 0.594 (inactive) | 1.82 (inactive) | 2.43 | 0.779 (inactive) | 0.106 | 0.522 | 1.05 | -0.268

— PubChem BioAssay
